Reference: the OligoGym collection

Key:
Experiment in all cases: pooled miR-30 sensor sort-seq; sequence = guide strand
Conditions in all cases: shRNA
[1] = target: SLC23A2
[2] = target: SLC22A8
[3] = target: SLC25A18
[4] = target: SLC25A25
[5] = target: SLC39A12
[6] = target: SLC39A3
[7] = target: SLC45A3
[8] = target: SLC44A2

Question: Which sensor-assay potency score (higher = more potent) [1] does the source give for TTGTCTGTAGCAAAGTAGTGAT here?
Answer: -0.911

Question: With TTCTGTCTGAGGTAACTTGGAA as the sequence, how does the sensor-assay potency score (higher = more potent) [1] read?
Answer: -0.6

Question: With TTGAGTTTGAGCTCCTCCAAGC as the sequence, how does the sensor-assay potency score (higher = more potent) [2] read?
Answer: -1.05

Question: With TTAACAATGCTAAATCCTCAAG as the sequence, how does the sensor-assay potency score (higher = more potent) [3] read?
Answer: -1.35

Question: How did the sensor-assay potency score (higher = more potent) [2] turn out when TTGCACACCAAGTCCCACTCTG was run?
Answer: 0.471

Question: How did the sensor-assay potency score (higher = more potent) [2] turn out when TTCTTCCACACCCATAGCCAAA was run?
Answer: -1.71

Question: TTCTGTTGAACTTCCAGCCTCC was tested. Which sensor-assay potency score (higher = more potent) [1] did it give?
Answer: 0.654

Question: Which sensor-assay potency score (higher = more potent) [2] does the source give for TTTCCAGACAAGACCAACCAGC here?
Answer: -0.636

Question: Which sensor-assay potency score (higher = more potent) [1] does the source give for TAAATCAATGAACTGCAGGTTA here?
Answer: 0.267

Question: Which sensor-assay potency score (higher = more potent) [4] does the source give for TTCCAGTCGATGGTCATCGTGC here?
Answer: -0.398

Question: With TTAAAATACAGAAACAACCCTT as the sequence, how does the sensor-assay potency score (higher = more potent) [3] read?
Answer: 0.611

Question: Which sensor-assay potency score (higher = more potent) [1] does the source give for TATAAATCATGTCTGATCGCTG here?
Answer: 0.473

Question: How did the sensor-assay potency score (higher = more potent) [2] turn out when TATAGTAGGCAAAACCGGTAGC was run?
Answer: 0.235

Question: With TTTATTACTCATGTTGAGCTTT as the sequence, how does the sensor-assay potency score (higher = more potent) [5] read?
Answer: -0.0356

Question: AAAATCTGTCTCGATGATCTTC was tested. Which sensor-assay potency score (higher = more potent) [6] did it give?
Answer: 0.079

Question: How did the sensor-assay potency score (higher = more potent) [7] turn out when TAGCAGGTTGACCAGCAAGAGC was run?
Answer: -1.81

Question: For TGATTATCAGGTGACAACCGAC, which sensor-assay potency score (higher = more potent) [6] is on record?
Answer: -1.07

Question: With TAAAACAGCGTGAAGGTCATGA as the sequence, how does the sensor-assay potency score (higher = more potent) [7] read?
Answer: 0.302

Question: With TTTGATGAGTGCAATCGCGATG as the sequence, how does the sensor-assay potency score (higher = more potent) [8] read?
Answer: -0.724

Question: With TAGGCAGTGACAGACTGGCTGA as the sequence, how does the sensor-assay potency score (higher = more potent) [7] read?
Answer: -0.555

Question: For TAATCCAGTACCAAGAGACGGT, which sensor-assay potency score (higher = more potent) [8] is on record?
Answer: 0.196

Question: AAATCCGTGTAAAACAGCGTGA was tested. Which sensor-assay potency score (higher = more potent) [7] did it give?
Answer: -0.511

Question: TCTTTGATGAGTGCAATCGCGA was tested. Which sensor-assay potency score (higher = more potent) [8] did it give?
Answer: -1.09

Question: For TGTCTCGATGATCTTCACGGGG, which sensor-assay potency score (higher = more potent) [6] is on record?
Answer: -0.768

Question: How did the sensor-assay potency score (higher = more potent) [6] turn out when TTTCTGGACACTAGGCACGAGG was run?
Answer: -1.43

Question: TAGAAATATCTCCACCAGCTGC was tested. Which sensor-assay potency score (higher = more potent) [5] did it give?
Answer: -1.07

Question: With TAGGTGTGTCTCAACTAGGAGG as the sequence, how does the sensor-assay potency score (higher = more potent) [7] read?
Answer: -0.961

Question: Which sensor-assay potency score (higher = more potent) [6] does the source give for TCTGTCTCGATGATCTTCACGG here?
Answer: -0.084

Question: TTGCAGAGAGAGAGGATCTTTT was tested. Which sensor-assay potency score (higher = more potent) [6] did it give?
Answer: -0.914

Question: Which sensor-assay potency score (higher = more potent) [8] does the source give for TTATAGACCGCTTCGTTGGAAG here?
Answer: -0.973
